These results are taken from PubChem BioAssay AID434989 (The Scripps Research Institute Molecular Screening Center, 2010).

The campaign covered roughly 330,000 compounds. About 1,400 (0.42%) were called active. The sample as a whole holds a higher share of actives than the screen did. Unmarked numbers belong to inactive results.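 How the source made its calls: active means inhibition above its plate's threshold, mean inhibition of all tested compounds on the plate plus 3 SD (cut at about 37% in these data); inactive means the rest.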

In this assay the target is Orexin/Hypocretin receptor type 1 (Homo sapiens) (UniProt O43613). The assay is described as follows: OX1R (HCRTR1) antagonists, primary screen, fluorescence, CHO/OX1R cells, Fluo-8 calcium, orexin A (AID 434989).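 Further: 0% = orexin A challenge wells and 100% = SB-334867-A antagonist wells.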 To be noted: Fluo-8 calcium fluorescence, at 5 µM, stronger effect = higher value.
Sequence of Orexin/Hypocretin receptor type 1 (Homo sapiens) (O43613 whole entry, looked up): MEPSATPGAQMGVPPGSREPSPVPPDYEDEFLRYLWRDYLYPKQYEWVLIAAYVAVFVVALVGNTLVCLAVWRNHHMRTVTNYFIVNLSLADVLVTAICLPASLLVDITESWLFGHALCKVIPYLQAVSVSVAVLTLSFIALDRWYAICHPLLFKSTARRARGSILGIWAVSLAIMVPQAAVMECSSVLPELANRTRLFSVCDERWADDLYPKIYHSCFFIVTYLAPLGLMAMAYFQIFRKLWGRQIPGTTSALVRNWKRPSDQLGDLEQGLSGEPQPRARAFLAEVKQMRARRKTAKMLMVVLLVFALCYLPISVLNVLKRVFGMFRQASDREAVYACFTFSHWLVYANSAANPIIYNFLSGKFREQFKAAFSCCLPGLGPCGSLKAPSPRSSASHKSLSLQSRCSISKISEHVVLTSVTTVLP
As to `CC(=O)NC(Cc1c[nH]c2ccccc12)C(=O)O` (stereo unspecified), the inhibition was -1.34%. The result for `CCN(CC)S(=O)(=O)c1ccc(N(C)Cc2cccc(OC)c2OC)nc1` reads 39% (active).

For `O=C(Nc1cccc2cccnc12)c1cccc(Cl)c1`, the inhibition was -10.3%. The result for `CC(C)(C)OC(=O)C[C@@H]1C/C=C\C[C@@H](CC(=O)NCCO)C(=O)N[C@H](Cc2c[nH]c3ccccc23)COC1=O` reads -10.6%. The result for `COc1ccc(CNC(=O)COC(=O)C(CCSC)N2C(=O)c3ccccc3C2=O)cc1` (stereo unspecified) reads -29.7%; that for `COc1ccccc1/C=N/Nc1nc(C)c(C(C)=O)s1`, -4.69%; that for `CCCSc1ccc([C@H]2N[C@@](Cc3ccccc3)(C(=O)OC)[C@H]3C(=O)N(C)C(=O)[C@@H]23)cc1`, -27.9%.

On to `COCCNC(=S)N/N=C/c1c(C)[nH]c2ccccc12`, for which the inhibition is -0.83%. For `Cc1noc(C)c1NC(=O)Nc1cccc2c1O[C@H](CN(C)S(=O)(=O)c1c(C)noc1C)[C@@H](C)CN([C@H](C)CO)C2=O`, the inhibition is -19.7%. Regarding `CN(c1ccccc1)c1ccc(/C=c2\s/c(=C(/C#N)C(=O)C(C)(C)C)n(Cc3ccco3)c2=O)cc1`, the inhibition was 42% (active).

Consider `O=c1c2ccccc2nc2n1C(CSc1ccc(F)cc1)CN2` (stereo unspecified), for which the inhibition was -5.98%. Turning to `c1ccc2c(c1)OCC(CNc1ncnc3nc[nH]c13)O2` (stereo unspecified), the inhibition was 90.5% (active). Next, `Cc1ccc(NC(=O)C2CCCN2S(=O)(=O)c2cccc3cccnc23)c(C)c1` (stereo unspecified): -30.7%; `Cc1ccccc1OCC(=O)Nc1ccc2c(c1)ncn2C`: -11.8%; `N#C/C(=C/c1ccc(N2CCCCC2)o1)C(=O)NCCc1c[nH]c2ccccc12`: 61.6% (active). Next, `Cc1ccc(S(=O)(=O)NC[C@H]2O[C@@H](n3cnc4c(N)ncnc43)[C@H](O)[C@@H]2O)s1`: -0.44%. Regarding `C[C@@H](CN1CCC[C@H]1CN1C(N)=NC[C@@H]1Cc1ccccc1)N1C[C@@H](Cc2ccccc2)N(CCCC2CCCC2)C1=N`, the inhibition was -9.98%. For the molecule `COc1cccc(OCc2cc(C(=O)N3CCN(C(=O)c4ccco4)CC3)no2)c1`, the inhibition is -6.35%. With `Cc1ccccc1S(=O)(=O)N1[C@@H](c2cccc(Cl)c2)C(C(=O)O)=CC[C@H]1c1ccc(Cl)cc1`, the inhibition is 52.1% (active).

Regarding `CC(=O)N/C(=C/c1ccc(Cl)cc1)C(=O)NCCc1c[nH]c2ccccc12`, the inhibition was -8.41%. For `C/C(N)=C(/C#N)C(=O)COC(=O)c1cc(-c2ccccc2)nc2ccc(Br)cc12`, the inhibition is 5.4%. With `O=C(/C=C/c1ccc(Cl)c([N+](=O)[O-])c1)c1ccc(O)cc1`, the inhibition is -19.1%. As for `COc1ccc(C(=O)C(C)OC(=O)c2cccc(S(=O)(=O)Nc3c(C)n(C)n(-c4ccccc4)c3=O)c2)cc1` (stereo unspecified), the inhibition was -5.98%. On to `CC(C)(C)OC(=O)C1=C(CO)CS[C@@H]2[C@H](NC(=O)Cc3ccccc3)C(=O)N12`, for which the inhibition was 1.11%. Next, `CC1(C)C[C@H]2C3=CCC4[C@@]5(C)CC[C@H](O)[C@](C)(CO)C5CC[C@@]4(C)[C@]3(C)C[C@@H](O)[C@@]2(CO)[C@@H](O)[C@@H]1O` (stereo partly specified): -0.97%; `NC(N)=N/N=C/c1ccc(OCc2ccc(Cl)cc2Cl)cc1`: 60% (active).

As for `O=C(COC(=O)COc1ccccc1F)Nc1cccc(S(=O)(=O)N2CCCCC2)c1`, the inhibition is -27.3%.

As to `COc1cc(OC)cc(C(=O)N[C@H](C(=O)OCC(=O)NC(C)c2ccccc2)C(C)C)c1` (stereo partly specified), the inhibition was 59% (active). As for `COc1cccc(/C=N/NC(=O)c2[nH]nc3c2CCc2ccccc2-3)c1O`, the inhibition is 38.6% (active). Next, `C#CCOCCOCCOCCNc1nc(N2CCN(C(=O)[C@H](CO)n3cc([C@@H](N)C(C)C)nn3)CC2)nc(N2CCN(C(=O)[C@H](CCC(=O)O)n3cc([C@@H](N)[C@H](C)CC)nn3)CC2)n1`: 0.47%; `O=C(NC(=S)Nc1ccc(Br)cc1F)C1CCCCC1`: 0.61%; `CN[C@H](C(=O)NC[C@H]1O[C@@H](n2cnc3c(N)ncnc32)[C@H](O)[C@@H]1O)[C@@H](C)OCc1ccccc1`: -13.1%. Next, `O=C(NC(Nc1nc2ccc([N+](=O)[O-])cc2s1)(C(F)(F)F)C(F)(F)F)c1ccccc1`: 59.4% (active).

On to `CCN1/C(=C\c2ccc3ccccc3[n+]2CC)Sc2cc(C)ccc21`, for which the inhibition is 54.6% (active). In the case of `CN(C)C(=O)CCc1ccc2c3c([nH]c2c1)[C@]1(CCC2CCCC2)[C@@H](C(=O)N2CCOCC2)C[C@H](CC(=O)NCc2ccco2)C(=O)N1CC3`, the inhibition was -19.7%. Regarding `COc1ccc(/C=C/C(=O)OCC(=O)NC2CCCCCC2)cc1OC`, the inhibition was -27.2%. For `COc1cccc(NC(=O)NCc2ccc(F)cc2)c1`, the inhibition is -1.97%. `Cc1cccc(OCC(=O)NC(=S)Nc2ccccc2N2CCOCC2)c1`: the inhibition is -22.4%. On to `CC1CCCCC1NC(=O)Cn1c(=O)cnc2ccccc21` (stereo unspecified), for which the inhibition was -6.73%. Consider `CC1CCN(c2oc(-c3ccccc3F)nc2C#N)CC1`, for which the inhibition is -6.67%. With `NCCN1CCN2C(=O)CN(C(=O)c3ccccc3)CC12` (stereo unspecified), the inhibition was 3.19%. For `Cc1cc(C)cc(OCC(=O)NC(C)c2ccccc2)c1` (stereo unspecified), the inhibition was -37.8%. `C[N+](C)(CCCCCC[N+](C)(C)CCCN1C(=O)c2cccc3cccc(c23)C1=O)CCCN1C(=O)c2cccc3cccc(c23)C1=O`: the inhibition was -0.77%. The result for `CCNC(=O)N(CC)C[C@H]1N[C@@](CC)(C(=O)OC)[C@H]2C(=O)N(Cc3ccccc3)C(=O)[C@@H]12` reads 4.29%. Regarding `COc1ccc(CNC(=O)C[C@H]2C[C@H](C(=O)N3CCOCC3)[C@@]3(C)c4[nH]c5cc(CCC(=O)N(C)C)ccc5c4CCN3C2=O)cc1OC`, the inhibition is -8.18%. As to `CC(=O)N1c2ccc(S(=O)(=O)N3CCCC(C(=O)Nc4cccc(Cl)c4)C3)cc2CC1C` (stereo unspecified), the inhibition is 0.09%. Take `Cc1ccc(O)c(NC(=O)COc2cc(C)ccc2C)c1`: the inhibition was 2.38%. On to `Cc1cc(OCCCC(=O)NCCN2C(=O)S/C(=C\c3cccnc3)C2=O)ccc1Cl`, for which the inhibition was 94.3% (active). As for `Cc1cc(N2CCCC2=O)cc(C)c1S(N)(=O)=O`, the inhibition was 44.7% (active).

Take `Nc1ncnc2c1ncn2[C@@H]1O[C@H](CNCc2cccn2-c2nccs2)[C@@H](O)[C@H]1O`: the inhibition is -6.54%. The result for `CCOC(=O)/C=c1\s/c(=C\c2ccc(C#N)cc2)c(=O)n1CC(=O)Nc1cccc(C)c1C` reads 1.96%; that for `CCOC(=O)C1CCCN(C(=O)CSc2nnc3nc(C)cc(C)n23)C1` (stereo unspecified), -14.2%; that for `O=C(COc1ccc(Cl)cc1)NC(=S)Nc1ccccc1N1CCOCC1`, -46.4%. In the case of `O=C1CCC/C=C/C[C@@H](CC(=O)N(CCO)Cc2ccccc2)C(=O)NC[C@H](c2ccccc2)O1`, the inhibition is -18%. Next, `CCOc1ccccc1Nc1nnc(SCC(=O)NCC2CCCO2)s1` (stereo unspecified): -22.1%; `CC(Sc1nncn1C)C(=O)NCCC1=CCCCC1` (stereo unspecified): -6.11%; `Cc1ccc(C)c(N2CCN(C(=O)CCc3nc(-c4cccc(C(F)(F)F)c4)no3)CC2)c1`: -15.5%. `c1ccc(-c2cc3c(NCC4COc5ccccc5O4)ncnc3s2)cc1` (stereo unspecified): the inhibition was -20%. Take `O=C(COC(=O)c1ccc(F)c(S(=O)(=O)N2CCOCC2)c1)NCc1ccc2c(c1)OCO2`: the inhibition was 4.89%.

Take `C#CCOCCOCCOCCNc1nc(N2CCN(C(=O)[C@H](CCC(=O)O)n3cc(CN)nn3)CC2)nc(N2CCN(C(=O)[C@H](CCC(=O)O)n3cc(CN)nn3)CC2)n1`: the inhibition was -6.85%. With `O=C(COC(=O)C1CCCO1)Nc1nc(-c2ccc(F)cc2)cs1` (stereo unspecified), the inhibition is -7.58%. Take `CC1(C)C=Cc2c(ccc3c2OC[C@@H](c2ccc(O)cc2O)C3)O1`: the inhibition is 47.2% (active). Next, `COCCn1c(C)cc(C(=O)CN2c3cccc4cccc(c34)S2(=O)=O)c1C`: -15.1%; `Fc1ccccc1-c1cc2cc3c(cc2cn1)OCO3`: 38.1%; `COc1cccc(C(=O)NNC(=O)c2cccc(F)c2)c1`: -14.5%. Next, `CCOC(=O)N1CCN(C(=O)C2CCN(c3ncnc4c3sc3cccc(F)c34)CC2)CC1`: 65.7% (active). As for `Cc1ccc(S(=O)(=O)Nc2ccc3c(c2)C(=O)N([C@H](C)CO)C[C@@H](C)[C@@H](CN(C)C(=O)Nc2cccc4ccccc24)O3)cc1`, the inhibition is 1.83%. Next, `Cc1ccc(N2C(=O)N3[C@@H]4c5ccccc5OC[C@@H]4[C@@H](c4ccccc4)[C@@]3(C)C2=O)cc1`: -30.9%; `Cn1c(/C(C#N)=C2/CCCCCN2)nc2ccccc21`: -27.9%; `O=C(NNS(=O)(=O)c1c(F)cc(F)c(Cl)c1F)C12CC3CC(CC(C3)C1)C2`: 4.78%. Regarding `O=C(CSc1ncnc2sccc12)NC1CCS(=O)(=O)C1` (stereo unspecified), the inhibition was -10.8%. Next, `COc1cc(/C=C/C(=O)OCC(=O)NC2CC2)cc(OC)c1OC`: -7.25%; `COc1ccc2nc3n(c(=O)c2c1)-c1ccc(Cl)cc1C(=O)NC3Cc1ccccc1` (stereo unspecified): -24.8%. Next, `Cc1ccccc1OCC(=O)Nc1ccc(N2CCN(C(=O)C(C)C)CC2)c(Cl)c1`: 47.2% (active); `COc1ccc(CNC(=O)COC(=O)c2sccc2C)cc1OC`: -11.2%. Take `O=C(COC(=O)/C=C/c1ccc(Br)o1)Nc1cccc(S(=O)(=O)N2CCOCC2)c1`: the inhibition is -6.48%.

`COc1ccc(NC(=O)Nc2ccc3c(c2)C(=O)N([C@H](C)CO)C[C@H](C)[C@@H](CN(C)C(=O)Nc2ccc4c(c2)OCO4)O3)cc1`: the inhibition was 1.29%. Next, `O=C(Nc1cccc2cccnc12)c1cccc(N2C(=O)CCC2=O)c1`: 45.5% (active). The result for `O=C(Cn1ccc2cc(S(=O)(=O)N3CCCC3)ccc21)NCc1ccccc1` reads -25.5%; that for `COc1ccc(N2C(=O)c3cccc4cccc(c34)C2=O)nn1`, -17.9%; that for `O=C(c1cc(COc2ccc(F)c(F)c2)on1)N1CCOCC1`, -5.38%. Regarding `FC(F)(F)C1CCCN(c2nsc3ccccc23)C1` (stereo unspecified), the inhibition is 46.1% (active). Next, `CCOc1ccccc1Nc1ccc2nonc2c1[N+](=O)[O-]`: -9.48%; `COc1ccc2[nH]c3c(c2c1)CCN1C(=O)C(CC(=O)NCc2cccc(C(F)(F)F)c2)C[C@H](C(=O)N2CCOCC2)[C@@]31C` (stereo partly specified): -21.4%; `CN(C)c1ccc(/C=C2\NC(=S)N(Cc3ccccc3)C2=O)cc1`: 91.7% (active). Next, `COc1ccc(S(=O)(=O)N(C)C[C@H]2Oc3ccc(NS(=O)(=O)c4cccs4)cc3CC(=O)N([C@H](C)CO)C[C@H]2C)cc1`: -17.2%.

The term inhibition denotes the relative decrease from the control value, in per cent.
